“And” between values parts separate entries of the source, which are not always exact repeats. Equal values may be shown once. This is part of a sample that, as a whole, favours compounds with a hit. Of some 83,000 tested, about 20% had one in any assay.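 Compound tested at a single concentration for 48 hours in 96-well plates; a percent growth value below 10 was scored as active.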 Values without a mark were called inactive. The source made the active and inactive calls.

Among the test systems are NCI-H23 lung; NCI-H226 lung; NCI-H322M lung; HOP-62 NSCLC; NCI-H460 lung; HOP-92 NSCLC; NCI-H522 lung; A549/ATCC NSCLC; 786-0 renal; COLO 205 colon.
Holding throughout (assay): NCI-60 one-dose screen, 48 h (100 = growth as untreated, 0 = no growth, -100 = all killed)

Turning to `O=C1Nc2cc(-c3ccc(NS(=O)(=O)c4ccc([N+](=O)[O-])cc4)cc3)ccc2/C1=C/c1ccc[nH]1`, the growth was 3.29% (active) with NCI-H23 lung (10 µM unless noted); -12.3% (active) in the assay with NCI-H226 lung (10 µM unless noted); 62.2% in the assay with NCI-H322M lung (10 µM unless noted); 0.132% (active) with HOP-62 NSCLC (10 µM unless noted); 3.96% (active) in the assay with NCI-H460 lung (10 µM unless noted); -29.9% (active) in the assay on HOP-92 NSCLC (10 µM unless noted). The growth with NCI-H522 lung (10 µM unless noted) was -5.99% (active); in the assay with A549/ATCC NSCLC (10 µM unless noted) it was -31.9% (active); in the assay on 786-0 renal (10 µM unless noted) it was -8.24% (active); with COLO 205 colon (10 µM unless noted), -31.8% (active).
Regarding `COc1ccccc1NC(=O)c1ccc(NC(=O)CCl)s1`, the growth in the assay on NCI-H23 lung (10 µM unless noted) was -66% (active); with NCI-H226 lung (10 µM unless noted), -34.6% (active); in the assay on NCI-H322M lung (10 µM unless noted), 94.1%; with HOP-62 NSCLC (10 µM unless noted), 41.9%; in the assay with NCI-H460 lung (10 µM unless noted), -16% (active); with HOP-92 NSCLC (10 µM unless noted), -0.226% (active). Moreover, the growth is -77.3% (active) in the assay on NCI-H522 lung (10 µM unless noted), -2.86% (active) in the assay on A549/ATCC NSCLC (10 µM unless noted), -93.4% (active) with 786-0 renal (10 µM unless noted) and 9.16% (active) with COLO 205 colon (10 µM unless noted).
In the case of `CC/C(=C(\c1ccc(O)cc1)c1ccc(OCCNC)cc1)c1ccccc1`, the growth was 98.9% in the assay with NCI-H23 lung (1 µM); 96.5% in the assay on NCI-H23 lung (10 µM); 85.9% in the assay on NCI-H226 lung (1 µM); 74.7% with NCI-H226 lung (10 µM); 100% with NCI-H322M lung (1 µM); 102% in the assay on NCI-H322M lung (10 µM). Also, the growth in the assay with HOP-62 NSCLC (1 µM) is 97.8%; in the assay on HOP-62 NSCLC (10 µM), 96.8%; in the assay with NCI-H460 lung (1 µM), 118%; in the assay on NCI-H460 lung (10 µM), 69.2%; with HOP-92 NSCLC (1 µM), 80.2%; with HOP-92 NSCLC (10 µM), 65.1%. Moreover, the growth in the assay with NCI-H522 lung (1 µM) is 87.9%; in the assay with NCI-H522 lung (10 µM) it was 93%; in the assay on A549/ATCC NSCLC (1 µM) it was 93.9%; in the assay with A549/ATCC NSCLC (10 µM), 88.2%; with 786-0 renal (1 µM), 89.7%; in the assay on 786-0 renal (10 µM), 76.7%. The growth in the assay with COLO 205 colon (1 µM) was 116%; in the assay on COLO 205 colon (10 µM) it was 91%.
Turning to `NC(=O)c1ccc(-c2ccc3ncnc(N4CCc5cc(F)c(Cl)cc54)c3c2)cn1`, the growth with NCI-H23 lung (10 µM unless noted) was 70.9%; in the assay with NCI-H226 lung (10 µM unless noted) it was 83.3%; in the assay on NCI-H322M lung (10 µM unless noted), 24.1%; in the assay on HOP-62 NSCLC (10 µM unless noted), 99.9%; with NCI-H460 lung (10 µM unless noted) it was 79.6%; with HOP-92 NSCLC (10 µM unless noted) it was 15.4%. Moreover, the growth with NCI-H522 lung (10 µM unless noted) is 94.1%; with A549/ATCC NSCLC (10 µM unless noted), 63%; with 786-0 renal (10 µM unless noted) it was 66.5%; with COLO 205 colon (10 µM unless noted), 47.9%.
As for `Cc1nc(Nc2ccccn2)sc1C1=NNC(c2ccccc2F)C1` (stereo not given), the growth in the assay on NCI-H23 lung (10 µM unless noted) was 67.6%; with NCI-H226 lung (10 µM unless noted), 78.9%; in the assay with NCI-H322M lung (10 µM unless noted), 89.1%; with HOP-62 NSCLC (10 µM unless noted), 70.6%; with NCI-H460 lung (10 µM unless noted), 28%; in the assay with HOP-92 NSCLC (10 µM unless noted), 62.4%. Besides, the growth is -18.9% (active) in the assay with NCI-H522 lung (10 µM unless noted), 59.2% with A549/ATCC NSCLC (10 µM unless noted), 57.6% with 786-0 renal (10 µM unless noted) and 86% in the assay with COLO 205 colon (10 µM unless noted).
Turning to `Cc1ccc(S(=O)(=O)N(CCn2ccnc2[N+](=O)[O-])CCn2ccnc2[N+](=O)[O-])cc1`, the growth in the assay on NCI-H23 lung (10 µM unless noted) is 104%; in the assay with NCI-H226 lung (10 µM unless noted), 100%; in the assay on NCI-H322M lung (10 µM unless noted), 107%; in the assay with HOP-62 NSCLC (10 µM unless noted), 108%; in the assay with NCI-H460 lung (10 µM unless noted) it was 109%; in the assay with HOP-92 NSCLC (10 µM unless noted), 106%. The growth was 91.5% in the assay with NCI-H522 lung (10 µM unless noted), 102% in the assay with A549/ATCC NSCLC (10 µM unless noted), 101% in the assay with 786-0 renal (10 µM unless noted) and 111% in the assay on COLO 205 colon (10 µM unless noted).
As to `O=C(COc1ccc(/C=C2/C(=O)Nc3ccc(Cl)cc32)cc1)Nc1ccc(Br)cc1`, the growth was -53.6% (active) in the assay with NCI-H23 lung (10 µM unless noted); -48.5% (active) in the assay on NCI-H226 lung (10 µM unless noted); 0.856% (active) with NCI-H322M lung (10 µM unless noted); -72.6% (active) with HOP-62 NSCLC (10 µM unless noted); -31.6% (active) in the assay with NCI-H460 lung (10 µM unless noted); -48.4% (active) with HOP-92 NSCLC (10 µM unless noted). Further, the growth in the assay with NCI-H522 lung (10 µM unless noted) is -35% (active); in the assay with A549/ATCC NSCLC (10 µM unless noted) it was -66.2% (active); in the assay with 786-0 renal (10 µM unless noted) it was -78.9% (active); in the assay with COLO 205 colon (10 µM unless noted), 2.47% (active).
Consider `CC[C@]12C=CCN3CC[C@]4(C(=C(C(=O)OC)C1)Nc1cc(OC)c([C@@H]5[C@H]6O[C@H]6[C@@]6(CC)CC(C(=O)OC)=C7Nc8cc(O)ccc8[C@@]78CCN5[C@@H]68)cc14)[C@@H]32`, for which the growth in the assay with NCI-H23 lung (10 µM unless noted) is -18.8% (active); in the assay on NCI-H226 lung (10 µM unless noted), -58.1% (active); with NCI-H322M lung (10 µM unless noted), 33.6%; in the assay with HOP-62 NSCLC (10 µM unless noted), 32.2%; in the assay on NCI-H460 lung (10 µM unless noted), -68.4% (active); in the assay with HOP-92 NSCLC (10 µM unless noted), -41.9% (active). The growth with NCI-H522 lung (10 µM unless noted) was -31.2% (active); in the assay with A549/ATCC NSCLC (10 µM unless noted) it was 17.2%; in the assay with 786-0 renal (10 µM unless noted), -8% (active); in the assay with COLO 205 colon (10 µM unless noted) it was -70.2% (active).
Consider `CN(C(=O)CN1C(=O)/C(=C/c2ccco2)SC1=S)C1CCS(=O)(=O)C1` (stereo not given), for which the growth was 100% with NCI-H23 lung (10 µM unless noted); 100% with NCI-H226 lung (10 µM unless noted); 99.3% in the assay with NCI-H322M lung (10 µM unless noted); 123% in the assay with HOP-62 NSCLC (10 µM unless noted); 95.5% in the assay with NCI-H460 lung (10 µM unless noted); 102% in the assay on HOP-92 NSCLC (10 µM unless noted). Besides, the growth in the assay with NCI-H522 lung (10 µM unless noted) was 15.4%; in the assay on A549/ATCC NSCLC (10 µM unless noted) it was 102%; in the assay with 786-0 renal (10 µM unless noted), 93.4%; in the assay with COLO 205 colon (10 µM unless noted), 119%.
`O=C(Cn1c(-c2ccccc2)nc2ccccc21)N=Nc1c(O)[nH]c2ccc(Cl)cc12`: the growth with NCI-H23 lung (10 µM unless noted) was 20.8%; in the assay with NCI-H226 lung (10 µM unless noted) it was -62.1% (active); with NCI-H322M lung (10 µM unless noted), 5% (active); with HOP-62 NSCLC (10 µM unless noted), -58.6% (active); with NCI-H460 lung (10 µM unless noted), 3.44% (active); with HOP-92 NSCLC (10 µM unless noted), -41.7% (active). Moreover, the growth in the assay with NCI-H522 lung (10 µM unless noted) is 40.5%; in the assay on A549/ATCC NSCLC (10 µM unless noted) it was 6.42% (active); in the assay with 786-0 renal (10 µM unless noted) it was -18.5% (active); in the assay on COLO 205 colon (10 µM unless noted) it was -40.3% (active).
In the case of `O=c1[nH]c2ccccc2cc1COc1ccc(Nc2nccc(-c3ccc(Cl)cc3)n2)cc1`, the growth is 95.9% in the assay with NCI-H23 lung (10 µM unless noted); 103% in the assay with NCI-H226 lung (10 µM unless noted); 107% in the assay on NCI-H322M lung (10 µM unless noted); 87.1% in the assay on HOP-62 NSCLC (10 µM unless noted); 103% with NCI-H460 lung (10 µM unless noted); 97.7% in the assay on HOP-92 NSCLC (10 µM unless noted). The growth with NCI-H522 lung (10 µM unless noted) was 89.1%; in the assay with A549/ATCC NSCLC (10 µM unless noted), 101%; in the assay on 786-0 renal (10 µM unless noted) it was 88.2%; in the assay with COLO 205 colon (10 µM unless noted) it was 116%.
With `COC(=O)c1c(C(=O)OC)c2ccc3c4ccccc4ccc3n2c1C(=O)OC`, the growth was 102% with NCI-H23 lung (10 µM unless noted); 100% with NCI-H226 lung (10 µM unless noted); 101% with NCI-H322M lung (10 µM unless noted); 110% in the assay with HOP-62 NSCLC (10 µM unless noted); 111% in the assay with NCI-H460 lung (10 µM unless noted); 97.5% in the assay with HOP-92 NSCLC (10 µM unless noted). In addition, the growth in the assay with NCI-H522 lung (10 µM unless noted) is 100%; in the assay on A549/ATCC NSCLC (10 µM unless noted), 97.2%; with 786-0 renal (10 µM unless noted), 100%; with COLO 205 colon (10 µM unless noted), 115%.
On to `Nc1cccc(-n2c(COc3ccc(I)cc3)nc3ccccc32)c1`, for which the growth in the assay with NCI-H23 lung (10 µM unless noted) is 75.6% and 99.5%; in the assay on NCI-H226 lung (10 µM unless noted), 57.2% and 109%; in the assay on NCI-H322M lung (10 µM unless noted) it was 94.4% and 96.2%; in the assay on HOP-62 NSCLC (10 µM unless noted), 86.9% and 103%; with NCI-H460 lung (10 µM unless noted), 86.2% and 108%; in the assay with HOP-92 NSCLC (10 µM unless noted), 63.3% and 113%. The growth in the assay with NCI-H522 lung (10 µM unless noted) was 81.5% and 107%; with A549/ATCC NSCLC (10 µM unless noted), 104%; in the assay on 786-0 renal (10 µM unless noted) it was 106% and 102%; with COLO 205 colon (10 µM unless noted), 81.4% and 109%.

For the origin of these results see PubChem BioAssay (NCI).
